According to PubChem BioAssay (NCI):
Compounds without any hit were thinned out: in the full panel of roughly 79,000, 15% have a hit. The source made the active and inactive calls. Rule as the data show it: active = growth inhibition above about 70%; inactive = the rest.

Tests used:
[1] = NCI Yeast Anticancer Drug Screen. Data for the rad52 strain (AID 147);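 also: 0% = growth of vehicle-treated control cultures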; conditions: S. cerevisiae rad52 mutant growth inhibition, hits give high values
Summary of the method: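 Compounds are applied to a genetically defined yeast strain lacking normal DNA damage repair, and inhibition of growth is expressed relative to cultures given vehicle only.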

[2] = NCI Yeast Anticancer Drug Screen. Data for the rad50EPP+ strain (AID 151);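 also: 0% = growth of vehicle-treated control cultures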; conditions: S. cerevisiae rad50 mutant strain, hits give high values
Summary of the method: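 Compounds were applied to the rad50EPP+ yeast strain, which bears a defined DNA repair alteration, and growth inhibition was determined relative to vehicle-treated cultures.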

[3] = NCI Yeast Anticancer Drug Screen. Data for the mgt1 strain (AID 153); conditions: S. cerevisiae mgt1 mutant growth inhibition, hits give high values
Summary of the method: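 Strain: mgt1 yeast, one of a set carrying defined DNA damage repair or cell cycle control alterations. Compound-treated growth compared with vehicle.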

[4] = NCI Yeast Anticancer Drug Screen. Data for the rad50 strain (AID 155);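 also: 0% = growth of vehicle-only cultures of the same strain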; conditions: S. cerevisiae rad50 strain growth inhibition, hits give high values
Summary of the method: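 Genetically altered yeast (DNA repair pathway); compound treatment; growth inhibition vs vehicle ctrl.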

[5] = NCI Yeast Anticancer Drug Screen. Data for the mec2-1 strain (AID 157); conditions: S. cerevisiae mec2-1 strain, hits give high values
Summary of the method: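 Strain: mec2-1 (DNA repair/cell cycle alteration). Compound exposure, then growth measured; inhibition expressed relative to vehicle.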

[6] = NCI Yeast Anticancer Drug Screen. Data for the rad14 strain (AID 159);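 also: 0% = growth of vehicle-treated control cultures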; conditions: S. cerevisiae rad14 strain growth inhibition, hits give high values
Summary of the method: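 Test compounds were applied to a repair-deficient yeast strain. Its growth was then compared with that of cultures given vehicle alone, and inhibition was expressed relative to those controls.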

[7] = NCI Yeast Anticancer Drug Screen. Data for the CLN2oe strain (AID 163);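 also: 0% = growth of vehicle-only control cultures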; conditions: S. cerevisiae CLN2oe strain, hits give high values
Summary of the method: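 Growth of a genetically modified yeast strain is measured after compound exposure and compared with cultures given vehicle alone.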

[8] = NCI Yeast Anticancer Drug Screen. Data for the cln2 rad14 strain (AID 165);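 also: 0% = growth equal to vehicle treated cultures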; conditions: S. cerevisiae cln2 rad14 strain, hits give high values
Summary of the method: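 Compounds are applied to the cln2 rad14 yeast strain, and growth is then compared with that of vehicle-treated cultures to give inhibition.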

[9] = NCI Yeast Anticancer Drug Screen. Data for the wt2 strain (AID 169);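 also: 0% = growth of vehicle-treated yeast cultures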; conditions: S. cerevisiae wt2 strain growth inhibition, hits give high values
Summary of the method: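 This strain belongs to a panel of yeast strains with defined genetic alterations in DNA damage repair or cell cycle control. Compounds are applied, and growth inhibition is measured against vehicle-treated cultures.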

[10] = NCI Yeast Anticancer Drug Screen. Data for the mlh1 strain (AID 171);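 also: 0% = growth of vehicle-treated control cultures of the same strain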; conditions: S. cerevisiae mlh1 strain growth inhibition, hits give high values
Summary of the method: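 Growth of the mutant yeast strain after compound exposure, expressed as inhibition relative to vehicle-only controls.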

[11] = NCI Yeast Anticancer Drug Screen. Data for the sgs1 strain (AID 173);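 also: 0% = growth of vehicle-only control cultures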; conditions: S. cerevisiae sgs1 mutant, hits give high values
Summary of the method: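 Growth of a yeast strain bearing a defined genetic alteration is measured after compound treatment. Inhibition is expressed relative to vehicle-only controls.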

[12] = NCI Yeast Anticancer Drug Screen. Data for the mlh1 rad18 strain (AID 175); conditions: S. cerevisiae mlh1 rad18 strain growth inhibition, hits give high values
Summary of the method: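 Read-out is yeast growth inhibition, calculated against vehicle-only controls. The compound was applied to a strain engineered with DNA damage repair alterations.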

[13] = NCI Yeast Anticancer Drug Screen. Data for the rad18 strain (AID 177); conditions: S. cerevisiae rad18 mutant growth inhibition, hits give high values
Summary of the method: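 Growth of the mutant yeast strain after compound exposure, normalised to vehicle-only cultures.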

[14] = NCI Yeast Anticancer Drug Screen. Data for the sgs1 mgt1 strain (AID 161);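 also: 0% = growth of cultures given vehicle only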; conditions: S. cerevisiae sgs1 mgt1 strain, hits give high values
Summary of the method: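 Genetically altered yeast, compound exposure, growth inhibition relative to vehicle.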

[15] = NCI Yeast Anticancer Drug Screen. Data for the bub3 strain (AID 167); conditions: S. cerevisiae bub3 mutant strain, hits give high values
Summary of the method: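 Yeast carrying a defined mutation is treated with each compound, and growth is compared with that of vehicle-exposed cells to give inhibition.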

[16] = NCI Yeast Anticancer Drug Screen. Data for the wt1 strain (AID 149);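 also: 0% = growth of vehicle-treated wt1 cultures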; conditions: S. cerevisiae wt1 strain (SPY 50644) growth inhibition, hits give high values
Summary of the method: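 wt1 yeast, compound-treated; % growth inhibition vs vehicle control.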

[17] = at 5.0 µM (retest, dose inferred, filed as 0.5)
[18] = at 50.0 µM (retest, dose inferred, filed as 5.0)

Measured: growth inhibition

CCCCCCNCCCNc1c2ccccc2nc2cccc([N+](=O)[O-])c12
active: [1]; at 3.7 µM 80% | [1]; at 11.0 µM 92% | [1]; at 33.0 µM 95% | [1]; at 100.0 µM 95% | [2]; at 100.0 µM 94% | [3]; at 33.0 µM 78% | [3]; at 100.0 µM 94% | [4]; at 11.0 µM 90% | [4]; at 33.0 µM 94% | [4]; [18] 98% | [4]; at 50.0 µM 83.3% | [4]; at 100.0 µM 96% | [5]; at 11.0 µM 94% | [5]; at 33.0 µM 97% | [5]; [18] 99% | [5]; at 50.0 µM 88.1% | [5]; at 100.0 µM 97% | [6]; at 3.7 µM 86% | [6]; at 11.0 µM 98% | [6]; at 33.0 µM 98% | [6]; at 100.0 µM 97% | [7]; at 100.0 µM 93% | [8]; [17] 80% | [8]; [18] 99% | [8]; at 50.0 µM 85.4% | [9]; at 100.0 µM 96% | [10]; at 33.0 µM 89% | [10]; at 100.0 µM 94% | [11]; at 3.7 µM 80% | [11]; at 11.0 µM 90% | [11]; at 33.0 µM 93% | [11]; at 100.0 µM 95% | [12]; [17] 76% | [12]; [18] 98% | [12]; at 50.0 µM 78.5% | [13]; at 1.2 µM 93% | [13]; at 3.7 µM 95% | [13]; at 11.0 µM 96% | [13]; at 33.0 µM 96% | [13]; at 100.0 µM 95%
inactive: [1]; at 1.2 µM 43% | [2]; at 1.2 µM -1% | [2]; at 3.7 µM 5% | [2]; at 11.0 µM 26% | [2]; at 33.0 µM 67% | [3]; at 1.2 µM -4% | [3]; at 3.7 µM -4% | [3]; at 11.0 µM 11% | [4]; at 1.2 µM 24% | [4]; at 3.7 µM 64% | [4]; [17] 69% | [5]; at 1.2 µM 4% | [5]; at 3.7 µM 40% | [5]; [17] 15% | [6]; at 1.2 µM 23% | [7]; at 1.2 µM -6% | [7]; at 3.7 µM -6% | [7]; at 11.0 µM -5% | [7]; at 33.0 µM 29% | [9]; at 1.2 µM -1% | [9]; at 3.7 µM 0% | [9]; at 11.0 µM 5% | [9]; at 33.0 µM 31% | [10]; at 1.2 µM 2% | [10]; at 3.7 µM 9% | [10]; at 11.0 µM 35% | [11]; at 1.2 µM 62%

CCO/C=C1\SC(=S)N(c2ccc(OCC)cc2)C1=O
active: [2]; at 100.0 µM 76% | [4]; [18] 79% | [4]; at 100.0 µM 72% | [5]; [18] 86% | [15]; [18] 73% | [15]; at 50.0 µM 72.2% | [12]; [18] 76%
inactive: [2]; at 1.2 µM -38% | [2]; at 3.7 µM -21% | [2]; at 11.0 µM -6% | [2]; at 33.0 µM 42% | [3]; at 1.2 µM -13% | [3]; at 3.7 µM -6% | [3]; at 11.0 µM -20% | [3]; at 33.0 µM 0% | [3]; at 100.0 µM 45% | [4]; at 1.2 µM -17% | [4]; at 3.7 µM -7% | [4]; [17] 41% | [4]; at 11.0 µM -3% | [4]; at 33.0 µM 36% | [4]; at 50.0 µM 29.7% | [5]; at 1.2 µM -43% | [5]; at 3.7 µM -35% | [5]; [17] 47% | [5]; at 11.0 µM -27% | [5]; at 33.0 µM -41% | [5]; at 50.0 µM 28.2% | [5]; at 100.0 µM 26% | [6]; at 1.2 µM -42% | [6]; at 3.7 µM -41% | [6]; at 11.0 µM -40% | [6]; at 33.0 µM -2% | [6]; at 100.0 µM 8% | [14]; [17] -7% | [14]; [18] 44% | [14]; at 50.0 µM 33.5% | [7]; at 1.2 µM -8% | [7]; at 3.7 µM -1% | [7]; at 11.0 µM 4% | [7]; at 33.0 µM 21% | [7]; at 100.0 µM 57% | [8]; [17] 26% | [8]; [18] 60% | [8]; at 50.0 µM 21.1% | [15]; at 1.2 µM -7% | [15]; at 3.7 µM -4% | [15]; [17] 9% | [15]; at 11.0 µM -9% | [15]; at 33.0 µM 32% | [15]; at 100.0 µM 58% | [10]; at 1.2 µM -8% | [10]; at 3.7 µM -12% | [10]; at 11.0 µM -18% | [10]; at 33.0 µM -14% | [10]; at 100.0 µM -10% | [11]; at 1.2 µM -35% | [11]; at 3.7 µM -39% | [11]; at 11.0 µM -34% | [11]; at 33.0 µM -33% | [11]; at 100.0 µM 32% | [12]; [17] 29% | [12]; at 50.0 µM 57.5% | [13]; at 1.2 µM -37% | [13]; at 3.7 µM -31% | [13]; at 11.0 µM -32% | [13]; at 33.0 µM -21% | [13]; at 100.0 µM 18%

CN(C)CC(CN(C)C)C(=O)/C=C/c1ccc(Cl)cc1Cl
active: [16]; at 33.0 µM 98% | [16]; at 100.0 µM 98% | [2]; at 33.0 µM 98% | [2]; at 100.0 µM 98% | [3]; at 33.0 µM 99% | [3]; at 100.0 µM 98% | [4]; [17] 93% | [4]; at 33.0 µM 98% | [4]; [18] 98% | [4]; at 100.0 µM 97% | [5]; at 33.0 µM 98% | [5]; [18] 99% | [5]; at 100.0 µM 98% | [6]; at 33.0 µM 99% | [6]; at 100.0 µM 97% | [14]; [18] 99% | [7]; at 33.0 µM 98% | [7]; at 100.0 µM 97% | [8]; [18] 98% | [15]; at 33.0 µM 98% | [15]; [18] 98% | [15]; at 50.0 µM 99% | [15]; at 100.0 µM 97% | [9]; at 33.0 µM 98% | [9]; at 100.0 µM 98% | [10]; at 33.0 µM 99% | [10]; at 100.0 µM 98% | [11]; at 33.0 µM 98% | [11]; at 100.0 µM 98% | [12]; [18] 99% | [13]; at 33.0 µM 98% | [13]; at 100.0 µM 97%
inactive: [16]; at 1.2 µM -1% | [16]; at 3.7 µM -2% | [16]; at 11.0 µM -6% | [2]; at 1.2 µM -2% | [2]; at 3.7 µM -2% | [2]; at 11.0 µM 6% | [3]; at 1.2 µM -2% | [3]; at 3.7 µM -2% | [3]; at 11.0 µM 3% | [4]; at 1.2 µM -1% | [4]; at 3.7 µM 0% | [4]; at 11.0 µM 13% | [4]; at 50.0 µM 54.5% | [5]; at 1.2 µM -3% | [5]; at 3.7 µM -4% | [5]; [17] 13% | [5]; at 11.0 µM 6% | [5]; at 50.0 µM 42.2% | [6]; at 1.2 µM -2% | [6]; at 3.7 µM -2% | [6]; at 11.0 µM 17% | [14]; [17] 15% | [14]; at 50.0 µM 48.7% | [7]; at 1.2 µM -1% | [7]; at 3.7 µM -3% | [7]; at 11.0 µM -1% | [8]; [17] 0% | [8]; at 50.0 µM 43.8% | [15]; at 1.2 µM -3% | [15]; at 3.7 µM -4% | [15]; [17] -10% | [15]; at 11.0 µM -3% | [9]; at 1.2 µM -2% | [9]; at 3.7 µM -5% | [9]; at 11.0 µM 2% | [10]; at 1.2 µM -3% | [10]; at 3.7 µM -5% | [10]; at 11.0 µM 10% | [11]; at 1.2 µM -2% | [11]; at 3.7 µM -2% | [11]; at 11.0 µM 5% | [12]; [17] 6% | [12]; at 50.0 µM 45% | [13]; at 1.2 µM -4% | [13]; at 3.7 µM -3% | [13]; at 11.0 µM 14%
